# Experimental data from the supplement of paper PMC6555819.
# What was measured:
# Test in all cases: PBM binding z-score (relative to random genomic background probes); higher = stronger binding; sequences stand for … in GC…GCGATTGACAGCGTAGAATGAAGG
# [1] = test system: PPARg:RXRa DBDmut IVT, anti-RXR (DBD mutation: RXRa K156A/R161A, NR concentration 270 nM, RXRa partner concentration 90 nM)
# In short: (§1)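 The probes on custom Agilent 4×180K protein-binding microarrays were double-stranded, with 34-nt variable regions bearing direct-repeat seeds, single-nucleotide variants, half-site ablations and random human genomic background sequences. Incubation lasted 1 h with ligand-free nuclear receptor dimers in PBS pH 7.4, 2% milk, 0.02% Triton X-100, 1 mM DTT, 0.2 mg/mL BSA and 0.4 mg/ml salmon testes DNA. Antibodies against each partner (one per run) detected bound dimers, and fluorescence scans were regression-normalized. Binding z-scores take the random background probes as reference.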
# [2] = test system: PPARg:RXRa IVT, anti-PPARg (NR concentration 270 nM, RXRa partner concentration 90 nM)
# In short: as §1
# [3] = test system: PPARg DBDmut:RXRa IVT, anti-PPARg (DBD mutation: PPARg1 K132A/R137A, NR concentration 270 nM, RXRa partner concentration 90 nM)
# In short: as §1
# [4] = test system: PPARg DBDmut IVT, anti-PPARg (DBD mutation: PPARg1 K132A/R137A, NR concentration 270 nM)
# In short: as §1
# [5] = test system: PPARg homodimer (NR concentration 180 nM)
# In short: as §1
# [6] = test system: PXR:RXRa (NR concentration 270 nM, RXRa partner concentration 90 nM)
# In short: as §1
# [7] = test system: PXR homodimer (NR concentration 270 nM)
# In short: as §1
# [8] = test system: RARa:RXR (NR concentration 270 nM, RXRa partner concentration 90 nM)
# In short: as §1
# [9] = test system: RARa homodimer (NR concentration 270 nM)
# In short: as §1
# [10] = test system: RARb:RXRa (NR concentration 270 nM, RXRa partner concentration 90 nM)
# In short: as §1
# [11] = test system: RARb homodimer (NR concentration 270 nM)
# In short: as §1
# [12] = test system: RARg:RXRa (NR concentration 270 nM, RXRa partner concentration 90 nM)
# In short: as §1
# [13] = test system: RARg homodimer (NR concentration 270 nM)
# In short: as §1
# [14] = test system: RXRa DBDmut IVT, anti-RXR (DBD mutation: RXRa K156A/R161A, NR concentration 90 nM)
# In short: as §1
# [15] = test system: RXRa homodimer (NR concentration 180 nM)
# In short: as §1
# [16] = test system: THRa:RXRa (NR concentration 90 nM, RXRa partner concentration 90 nM)
# In short: as §1
# [17] = test system: THRa homodimer (NR concentration 90 nM)
# In short: as §1
# [18] = test system: VDR homodimer (NR concentration 270 nM)
# In short: as §1
Sequence,PBM binding z-score [1],PBM binding z-score [2],PBM binding z-score [3],PBM binding z-score [4],PBM binding z-score [5],PBM binding z-score [6],PBM binding z-score [7],PBM binding z-score [8],PBM binding z-score [9],PBM binding z-score [10],PBM binding z-score [11],PBM binding z-score [12],PBM binding z-score [13],PBM binding z-score [14],PBM binding z-score [15],PBM binding z-score [16],PBM binding z-score [17],PBM binding z-score [18]
CGAAAGAGGGCATGAGTTGATAGCAAATGCCGAT,2.11,1.03,0.384,-0.376,-0.223,0.604,-0.0785,0.777,-0.0626,2.08,1,1.76,1.96,1.67,1.27,0.416,-0.334,1.1
TCTTGTAGATCAATCGAGGTTAAGAAAGTGCGCT,1.91,1.31,0.666,0.595,0.306,2.74,0.235,1.75,0.262,0.661,0.899,0.6,0.164,0.612,1.01,3.5,0.268,0.299
TCATATAGGTAAAAGGTGAAAGTAGGTGTGGTAA,5.54,5.11,1.51,2.06,2.38,2.11,0.728,3.45,2.24,2.06,2.04,2.13,1.16,2.18,3.34,2.19,0.852,0.549
TCAGACAGGTGAAGGTAACTCACGTACGCAGTCG,2.67,1.17,0.022,-0.274,0.847,0.479,-0.00874,0.651,0.536,1.07,0.616,0.706,0.586,1.3,0.939,0.624,0.0497,-0.22
CAAACTAGGTCAAGACGTCAAAGTCCGCTTCCCG,7.92,8.15,1.87,1.07,1.86,1.24,-0.0732,2.5,0.685,3.97,3.2,4.09,4.74,1.65,3,2.68,0.895,0.581
TCCGCTAGGTCAACGATGGTCAGCTAATCTGCTA,3.72,3.71,-0.291,-0.242,0.617,1.19,-0.762,1.69,-0.297,4.13,3.45,3.93,4.83,1.1,2.23,3.06,1.03,-0.0724
TGAATGAGGTTATAAGATCAAGGAACGTTGCAAA,1.04,1.84,0.592,0.326,0.811,0.776,-0.0343,1.37,0.338,1.18,0.308,1.58,0.824,0.325,2.15,1.84,0.279,0.367
CGTCCAAGGTCAGAGAGGTCTGTGAATGCCGAGT,2.15,2.25,-0.507,-0.56,2.09,2.96,1.23,3.24,0.529,4.49,3.99,4.61,5.25,2.64,3.4,3.38,1.64,1.65
ACAGACAGGTGAGTGAAGGTAACTCAACTGGACG,0.567,0.507,-0.777,-0.0154,-0.369,-0.316,-0.108,0.0758,-0.165,0.486,0.036,0.211,0.661,-0.368,0.324,1.75,-0.422,-0.644
CCTTACGGGTAACTGACAGGTTATAGCATTTGGA,1.03,0.095,-0.022,-0.575,0.529,0.109,-0.252,0.585,0.214,0.274,0.321,0.742,0.501,0.0265,0.525,0.456,-0.293,-0.157
CGAACTAGGTCATTCACAGGACAGTGAATAGTAA,8.25,8.21,1.5,0.729,1.48,1.77,0.314,2.2,0.779,3.72,2.81,4.97,4.43,2.48,2.55,2.91,0.979,1.29
CCTACTGGGCCAAAGGTCATTGAGTCCAATGCTC,5.06,6.83,0.176,-0.111,2.47,6.16,12.7,5.99,1.14,4.71,4.88,5.8,4.63,1.78,6.07,3.57,0.746,4.9
GCTAGTTGGTCAGTAAAAGGTCACACAACGGTCG,0.826,2.77,0.539,0.321,3.81,5.2,1.19,6.17,2.05,4.43,5.29,5.75,5.52,0.797,5.56,3.76,1.74,1.75
CGTCCAAGGTCATAGGAGGTCAGTGAAGACAGAT,3.11,4.48,0.77,-0.116,3.31,6.64,4.38,5.77,1.77,5.4,5.19,6.63,7.12,3.93,6.4,5.42,3.01,4.13
GGAACGAGGGCAAGTTGATACCAGAGTTTGATGG,3.63,3.07,-0.214,-0.247,0.551,0.835,0.927,0.537,0.0477,2.45,1.43,1.53,2.1,2.56,1,1.31,-0.003,2.05
TGAATGAGGTTATAAGATCAGGGAGCGTTGCAAA,0.796,1.56,0.774,-0.572,0.0916,0.406,-0.17,0.968,-0.286,1.03,-0.251,1.37,0.756,0.685,1.8,1.61,-0.245,0.229

Sequence,PBM binding z-score [1],PBM binding z-score [2],PBM binding z-score [3],PBM binding z-score [4],PBM binding z-score [5],PBM binding z-score [6],PBM binding z-score [7],PBM binding z-score [8],PBM binding z-score [9],PBM binding z-score [10],PBM binding z-score [11],PBM binding z-score [12],PBM binding z-score [13],PBM binding z-score [14],PBM binding z-score [15],PBM binding z-score [16],PBM binding z-score [17],PBM binding z-score [18]
TAGCCTAGGTCATGGGTCAGTATACCACGCGAAC,1.91,4.28,1.25,0.834,2.55,2.92,0.237,4.22,0.889,4.1,3.88,5.09,5.02,0.71,4.72,3.51,1.65,1.29
CTGCCAAGGTGAACAAGGTCGTTGATTACTATTC,2.22,2.18,-0.417,-1,0.571,2.35,1.73,1.9,-0.469,2.08,2,1.66,1.29,1.04,1.58,3.07,1.67,1.56
TCTCGGAGGACACGAAGGTTAGAGCTTTCCAGAG,0.921,0.171,-0.626,-1.17,-0.693,0.0364,-0.704,0.0543,-1.13,1.88,1.26,0.969,1.89,0.169,0.126,1.59,0.277,-0.226
CGAACTAGGTCAGAAGAGGACAGTGAAGGATGAT,7.13,7.32,3.38,1.51,1.15,2.5,-0.0219,2.42,0.202,3.05,2.53,2.68,3.66,0.392,1.03,4.34,0.406,0.275
TTAACAAGGTGAGCTGAGGTCGTTGATCCAACTC,1.96,2.33,-0.0875,0.378,-0.141,4.89,0.519,1.62,-0.64,1.66,1.42,1.03,1.09,0.404,1.42,4.55,2.04,1.8
TCTTGTAGATCAATAGCGGTTAAGAAAGTGCGCT,1.73,0.605,-0.463,0.835,0.226,0.449,0.123,0.439,0.667,-0.0234,-0.0533,0.105,-0.0407,0.457,0.288,0.011,-0.478,0.0262
CCGTCTGGGGCAAAGGTTACCATACTCAGTACGA,3.2,5.43,-0.238,-0.231,1.64,2.45,-0.428,4.24,-0.0466,2.5,2.21,3.55,1.87,0.589,3.51,1.74,-0.0764,-0.106
CCTTACGGGTCAACGTTATAGCACGGGTGGTACG,2,3.53,0.108,-0.133,1.79,3.18,-0.188,3.99,0.25,4.13,3.19,4.85,4.64,0.494,5.03,2.36,-0.182,0.692
TAGCCTAGTTCATGGGCCAGTATACCACGCGAAC,0.459,0.731,-0.299,-0.226,-0.229,0.408,0.205,0.216,-0.319,1.37,1.05,0.816,0.746,1.37,0.734,0.187,0.00574,1.42
CGTCCAAGGTCAATGCTATGTCAGTGAAAGCATT,2.87,3.43,-0.154,0.266,2.06,3.61,0.424,3.88,0.262,5.07,4,5.86,6.28,3.14,4.94,3.81,1.93,2.37
ATCTCTAAGTAACCAAGTTCAGTGAATGCCGAAC,-0.304,0.256,0.36,0.891,0.71,1.3,1.61,0.788,0.561,1.16,1.43,0.516,0.56,1.2,0.443,0.648,0.45,2.61
ACTAGCAGGCCAATGGTCACTCAAGATTAGTCCG,0.92,0.714,-0.0875,-0.449,0.0967,-0.626,-0.69,-0.449,-0.683,0.677,0.496,0.131,0.545,-0.107,0.0416,-0.312,-0.672,-0.707
ATACCAAGCTGATCGTGAGGTCGTTGATACTAAC,-0.185,0.0581,0.404,0.536,0.45,1.49,1.06,1.26,0.317,0.454,1.07,0.355,0.15,0.629,0.837,2.12,1.76,2.35
ATCGCTAGGTAAAGATAGTTCAGTGAATGCAAAT,-0.327,-0.329,0.673,0.059,0.116,0.306,0.193,0.173,0.336,0.139,0.559,0.136,0.387,-0.61,-0.287,0.234,-0.407,-0.0178
CTCGAAAGGTCGGTTCAGGTGAGTATACGGATAA,0.179,0.896,0.489,0.134,0.753,2.53,0.887,2.11,0.864,2.96,2.52,2.64,2.62,1.52,2.23,5.09,1.1,2.34
